# How the values were obtained:
# Details in all cases: concentration: 10 µM; 24 h
# HCC1569 [1] = experiment: cell number relative to DMSO (% of DMSO); higher = more cells (less growth inhibition / toxicity)
# Method in brief: (§1)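 Treatment: HCC1569 and TDF cells, 800 per well in 384-well plates with RPMI and 10% FBS, were given compounds at 10 µM for 24 h at 37 °C, in triplicate. Readout: after 3.7% formaldehyde fixation, cells were stained with a rabbit anti-H1.0 antibody, an AlexaFluor 647 secondary and DAPI. Reported values are H1.0 nuclear intensity or cell number as percent of the plate control, taken as the median of replicates, with positional smoothing for HCC1569.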
# TDF [2] = experiment: as above
# Method in brief: as §1
# TDF [3] = experiment: H1.0 immunofluorescence intensity relative to DMSO (% of DMSO); higher = stronger H1.0 induction, active = 120 or more
# Method in brief: as §1
# HCC1569 [4] = experiment: H1.0 immunofluorescence intensity relative to DMSO (% of DMSO); higher = stronger H1.0 induction, active = 140 or more
# Method in brief: as §1
# 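Wherever H1.0 immunofluorescence intensity relative to DMSO is given: TDF is a line of transformed human dermal fibroblasts of mesenchymal origin.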
# 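Wherever cell number relative to DMSO is given: TDF denotes transformed human dermal fibroblasts of mesenchymal origin.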
SMILES,cell number (HCC1569 [1]),cell number (TDF [2]),H1.0 immunofluorescence intensity (TDF [3]),H1.0 immunofluorescence intensity (HCC1569 [4])
Cc1cccc(C#Cc2ccccc2)n1.Cl [6-Methyl-2-(phenylethynyl)pyridine hydrochloride],99.9,105,91.5 (inactive),96.7 (inactive)
Cl.NCCS [Cysteamine hydrochloride],101,99.7,91.2 (inactive),101 (inactive)
COc1ccccc1N1CCN(CC(O)COc2cccc3ccccc23)CC1.Cl.Cl (stereo unspecified) [Naftopidil.2HCl],97.4,98.3,88.6 (inactive),103 (inactive)
CCCCCCCCCC(=O)O [Decanoic acid],105,95.3,100 (inactive),103 (inactive)
O=C(O)CC/C=C\C[C@H]1CO[C@@H](c2ccccc2Cl)O[C@H]1c1ccccc1O,100,96.5,95.5 (inactive),108 (inactive)
CN=C(NC#N)NCCSCc1csc(N=C(N)N)n1 [Tiotidine],102,88.1,105 (inactive),99.1 (inactive)
O=C(OC1CC2CC3CC(C1)N2CC3=O)c1c[nH]c2ccccc12 (stereo unspecified) [Dolasetron],99.1,84.3,102 (inactive),105 (inactive)
CC(C)=CCCC(C)=CCCC(C)=CCSc1ccccc1C(=O)O [Farnesylthiosalicylic acid],93.9,99.9,90.7 (inactive),94.5 (inactive)
N#CC(=C(N)Sc1ccc(N)cc1)c1ccccc1C(F)(F)F [MEK1/2 Inhibitor],100,111,86 (inactive),110 (inactive)
"CN(C)C(=O)N=NC(=O)N(C)C [N,N,N',N'-Tetramethylazodicarboxamide]",94.8,103,91.5 (inactive),99.2 (inactive)
COc1cc2c(CCNC(C)=O)c[nH]c2cc1O [6-Hydroxymelatonin],100,110,91.4 (inactive),94 (inactive)
COc1cc(OC)c(C=C2C(=O)Nc3ccccc32)c(OC)c1,63.1,11.2,145 (active),184 (active)
O=C(Nc1cc(Cl)cc2c1[nH]c1cnccc12)c1cccnc1 [IKK Inhibitor X],98.7,91.8,101 (inactive),106 (inactive)
CCCCCC=CCC=CCC=CCC=CCCCC(=O)OC(COCCCCCCCCCCCCCCCC)COP(=O)([O-])OCC[N+](C)(C)C (stereo unspecified) [Arachidonyl-PAF],98,100,93 (inactive),93.4 (inactive)
"O=C(O)CCC(C(=O)O)N1C(=O)c2ccccc2C1=O [L-Glutamic acid, N-phthaloyl-]",101,110,91.4 (inactive),105 (inactive)
"Cl.O[Si](CCCN1CCCCC1)(c1ccc(F)cc1)C1CCCCC1 (stereo unspecified) [Hexahydro-sila-difenidol hydrochloride, p-fluoro analog]",97.5,88.2,102 (inactive),105 (inactive)
COc1cc(Nc2c(C#N)cnc3cc(OCCCN4CCN(C)CC4)c(OC)cc23)c(Cl)cc1Cl [Bosutinib],67,7.38,135 (active),39.6 (inactive)
C#CC(N)CCC(=O)O (stereo unspecified) [gamma-Acetylinic GABA],103,99.9,93.2 (inactive),84.4 (inactive)
CCCCCCCCCCC(=O)O [Undecanoic acid],104,100,113 (inactive),103 (inactive)
O=C(NCCCN1CCOCC1)c1cnn2c(-c3ccccc3)cc(-c3ccccc3)nc12,95.3,84.3,97.2 (inactive),119 (inactive)
"O=C(O)C=Cc1cc(Br)c(Br)c(Br)c1Br [Casein Kinase II Inhibitor III, TBCA]",98.7,113,92.9 (inactive),105 (inactive)
Cl.O=S(=O)(c1cccc2cnccc12)N1CCCNCC1,100,93.8,92.4 (inactive),92.7 (inactive)
CCCCCCCCC=CCCCCCCCC(=O)NCCO [N-Oleoylethanolamine],99.9,108,98.4 (inactive),115 (inactive)
CN(C)c1cc2c(Nc3ccc4c(cnn4Cc4ccccc4)c3)ncnc2cn1,82.9,90.4,113 (inactive),118 (inactive)

# Reference: the supplement of paper PMC7156485
